In ChEMBL document CHEMBL1961873, “Compounds: GSK PKIS; Assays: Nanosyn kinase panel” (2012) one finds inhibition data, which are given here for seven compounds.

Values joined by “and” are separate entries in the source; they are usually repeats but may differ in a detail not shown here. Equal entries are not always repeated.

For assay [1], the target named is T1, Ephrin type-B receptor 2 (Homo sapiens) (UniProt P29323).
T1 sequence (whole entry): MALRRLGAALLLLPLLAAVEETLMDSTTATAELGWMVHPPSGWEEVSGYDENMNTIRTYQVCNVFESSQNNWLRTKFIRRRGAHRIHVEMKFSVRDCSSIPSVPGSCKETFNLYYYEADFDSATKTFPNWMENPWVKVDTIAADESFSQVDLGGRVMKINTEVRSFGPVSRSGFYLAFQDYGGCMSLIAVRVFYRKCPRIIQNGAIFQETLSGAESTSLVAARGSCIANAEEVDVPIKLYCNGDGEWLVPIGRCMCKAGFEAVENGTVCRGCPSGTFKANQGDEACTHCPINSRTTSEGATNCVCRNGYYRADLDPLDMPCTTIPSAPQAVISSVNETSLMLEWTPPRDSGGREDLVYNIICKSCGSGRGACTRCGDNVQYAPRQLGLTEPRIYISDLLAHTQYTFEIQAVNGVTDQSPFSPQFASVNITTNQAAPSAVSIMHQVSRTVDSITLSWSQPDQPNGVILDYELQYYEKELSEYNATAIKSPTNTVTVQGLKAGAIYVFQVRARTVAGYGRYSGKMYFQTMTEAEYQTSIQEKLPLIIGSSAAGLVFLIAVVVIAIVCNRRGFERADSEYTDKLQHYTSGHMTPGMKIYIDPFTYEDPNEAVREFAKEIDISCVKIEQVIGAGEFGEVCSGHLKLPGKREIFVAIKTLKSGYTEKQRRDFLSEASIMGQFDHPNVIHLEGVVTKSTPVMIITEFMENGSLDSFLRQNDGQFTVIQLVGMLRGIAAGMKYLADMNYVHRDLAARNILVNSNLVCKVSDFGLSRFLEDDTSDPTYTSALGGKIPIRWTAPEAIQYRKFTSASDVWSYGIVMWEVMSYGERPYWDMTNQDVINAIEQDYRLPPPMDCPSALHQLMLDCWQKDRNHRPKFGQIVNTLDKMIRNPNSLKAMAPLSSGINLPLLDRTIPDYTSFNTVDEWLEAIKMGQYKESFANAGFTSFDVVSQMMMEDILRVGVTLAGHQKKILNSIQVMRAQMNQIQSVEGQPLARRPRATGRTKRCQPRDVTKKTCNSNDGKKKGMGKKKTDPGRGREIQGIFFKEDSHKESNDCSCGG
The settings on record: at 1 µM.

Assay [2] has as its target T2, Ephrin type-B receptor 3 (Homo sapiens) (UniProt P54753).
T2 sequence (whole entry): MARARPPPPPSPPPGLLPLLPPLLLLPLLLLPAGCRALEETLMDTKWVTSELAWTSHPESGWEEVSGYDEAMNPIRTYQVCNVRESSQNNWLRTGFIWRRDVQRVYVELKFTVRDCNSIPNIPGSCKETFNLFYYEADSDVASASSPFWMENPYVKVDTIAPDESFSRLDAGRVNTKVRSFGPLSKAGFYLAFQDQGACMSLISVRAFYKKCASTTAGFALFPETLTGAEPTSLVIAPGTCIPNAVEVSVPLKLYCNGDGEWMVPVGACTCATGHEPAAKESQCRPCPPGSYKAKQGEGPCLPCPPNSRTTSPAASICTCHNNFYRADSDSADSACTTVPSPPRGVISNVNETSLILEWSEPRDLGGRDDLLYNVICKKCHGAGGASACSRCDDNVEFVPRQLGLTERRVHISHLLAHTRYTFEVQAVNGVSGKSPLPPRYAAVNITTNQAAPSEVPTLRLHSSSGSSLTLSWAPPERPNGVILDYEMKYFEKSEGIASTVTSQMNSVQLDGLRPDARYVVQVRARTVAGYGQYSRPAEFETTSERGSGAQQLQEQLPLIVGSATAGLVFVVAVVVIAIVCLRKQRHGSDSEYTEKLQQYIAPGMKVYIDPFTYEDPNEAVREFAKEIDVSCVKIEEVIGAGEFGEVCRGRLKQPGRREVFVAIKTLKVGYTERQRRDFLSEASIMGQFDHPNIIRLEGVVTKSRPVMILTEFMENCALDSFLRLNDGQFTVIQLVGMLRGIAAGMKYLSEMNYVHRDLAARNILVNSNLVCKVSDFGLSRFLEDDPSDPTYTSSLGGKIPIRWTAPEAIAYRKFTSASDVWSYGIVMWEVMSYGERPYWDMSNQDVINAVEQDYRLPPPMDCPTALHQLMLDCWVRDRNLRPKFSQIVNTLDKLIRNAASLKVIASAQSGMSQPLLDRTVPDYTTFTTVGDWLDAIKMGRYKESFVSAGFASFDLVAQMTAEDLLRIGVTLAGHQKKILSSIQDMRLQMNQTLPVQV
The settings on record: at 0.1 µM.

Assay [3] concerns the target T2, Ephrin type-B receptor 3 (Homo sapiens). As to conditions: at 1 µM.
In assay [4] the target is T3, Ephrin type-B receptor 4 (Homo sapiens) (UniProt P54760).
T3 sequence (whole entry): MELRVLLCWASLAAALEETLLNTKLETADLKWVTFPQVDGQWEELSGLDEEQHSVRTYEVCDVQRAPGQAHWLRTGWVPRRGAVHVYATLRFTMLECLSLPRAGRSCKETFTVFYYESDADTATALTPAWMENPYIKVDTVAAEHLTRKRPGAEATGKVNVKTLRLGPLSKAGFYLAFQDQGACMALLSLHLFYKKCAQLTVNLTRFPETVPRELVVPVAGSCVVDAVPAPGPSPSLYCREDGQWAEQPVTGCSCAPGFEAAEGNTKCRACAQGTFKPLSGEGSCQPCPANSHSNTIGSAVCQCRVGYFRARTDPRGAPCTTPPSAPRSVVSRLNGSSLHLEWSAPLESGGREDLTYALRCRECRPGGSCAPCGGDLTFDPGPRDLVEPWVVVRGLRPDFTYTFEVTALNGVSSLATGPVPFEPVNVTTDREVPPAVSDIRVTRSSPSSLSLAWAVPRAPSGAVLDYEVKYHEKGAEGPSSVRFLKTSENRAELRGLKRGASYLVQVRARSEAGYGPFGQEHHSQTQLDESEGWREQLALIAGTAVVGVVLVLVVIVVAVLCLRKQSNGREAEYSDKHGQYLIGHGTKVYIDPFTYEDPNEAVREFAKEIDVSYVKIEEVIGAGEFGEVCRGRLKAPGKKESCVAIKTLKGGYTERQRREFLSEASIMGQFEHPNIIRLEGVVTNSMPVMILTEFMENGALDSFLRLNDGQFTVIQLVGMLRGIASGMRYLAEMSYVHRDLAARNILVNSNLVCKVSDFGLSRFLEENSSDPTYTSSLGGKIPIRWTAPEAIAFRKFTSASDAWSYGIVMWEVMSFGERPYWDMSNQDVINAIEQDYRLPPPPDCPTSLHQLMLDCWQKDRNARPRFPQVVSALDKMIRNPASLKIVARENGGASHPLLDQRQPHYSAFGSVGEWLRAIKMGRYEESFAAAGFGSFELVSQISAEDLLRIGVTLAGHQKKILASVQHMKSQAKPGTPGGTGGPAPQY
As to conditions: at 0.1 µM.

Assay [5] concerns the target T3, Ephrin type-B receptor 4 (Homo sapiens). As to conditions: at 1 µM.
Assay [6] concerns the target Receptor tyrosine-protein kinase erbB-2 (Homo sapiens) (UniProt P04626). As to conditions: at 0.1 µM.
Assay [7] shares this target. The settings on record: at 1 µM.
Assay [8] has as its target Receptor tyrosine-protein kinase erbB-4 (Homo sapiens) (UniProt Q15303). As to conditions: at 0.1 µM.
For assay [9] the target is unchanged. The settings on record: at 1 µM.
In assay [10] the target is Tyrosine-protein kinase Fer (Homo sapiens) (UniProt P16591). The settings on record: at 0.1 µM.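 Also: reported figures are averaged percent inhibition of FER.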
Chain of Tyrosine-protein kinase Fer (Homo sapiens) (P16591 whole entry, looked up): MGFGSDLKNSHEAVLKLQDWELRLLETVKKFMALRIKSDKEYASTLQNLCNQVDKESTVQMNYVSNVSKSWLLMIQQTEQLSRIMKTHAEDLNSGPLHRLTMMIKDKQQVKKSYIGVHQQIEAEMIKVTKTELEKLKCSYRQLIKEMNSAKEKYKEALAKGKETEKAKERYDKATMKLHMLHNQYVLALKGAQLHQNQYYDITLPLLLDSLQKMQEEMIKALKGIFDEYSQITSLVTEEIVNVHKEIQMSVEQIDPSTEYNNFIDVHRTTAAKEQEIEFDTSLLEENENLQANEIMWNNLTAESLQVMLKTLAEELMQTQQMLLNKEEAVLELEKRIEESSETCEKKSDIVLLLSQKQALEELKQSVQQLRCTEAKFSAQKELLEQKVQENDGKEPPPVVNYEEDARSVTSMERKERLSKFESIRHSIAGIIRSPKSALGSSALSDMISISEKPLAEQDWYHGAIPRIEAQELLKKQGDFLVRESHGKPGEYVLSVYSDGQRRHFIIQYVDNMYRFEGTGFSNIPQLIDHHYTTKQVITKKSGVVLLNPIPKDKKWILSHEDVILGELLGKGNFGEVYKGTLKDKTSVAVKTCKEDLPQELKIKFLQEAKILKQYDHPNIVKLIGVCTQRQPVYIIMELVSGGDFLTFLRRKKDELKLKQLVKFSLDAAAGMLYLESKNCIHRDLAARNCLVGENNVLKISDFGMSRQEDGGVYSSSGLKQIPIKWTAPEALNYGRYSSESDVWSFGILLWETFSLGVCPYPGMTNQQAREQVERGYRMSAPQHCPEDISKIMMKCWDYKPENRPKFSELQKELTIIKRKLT

Chain of Receptor tyrosine-protein kinase erbB-4 (Homo sapiens) (Q15303 whole entry): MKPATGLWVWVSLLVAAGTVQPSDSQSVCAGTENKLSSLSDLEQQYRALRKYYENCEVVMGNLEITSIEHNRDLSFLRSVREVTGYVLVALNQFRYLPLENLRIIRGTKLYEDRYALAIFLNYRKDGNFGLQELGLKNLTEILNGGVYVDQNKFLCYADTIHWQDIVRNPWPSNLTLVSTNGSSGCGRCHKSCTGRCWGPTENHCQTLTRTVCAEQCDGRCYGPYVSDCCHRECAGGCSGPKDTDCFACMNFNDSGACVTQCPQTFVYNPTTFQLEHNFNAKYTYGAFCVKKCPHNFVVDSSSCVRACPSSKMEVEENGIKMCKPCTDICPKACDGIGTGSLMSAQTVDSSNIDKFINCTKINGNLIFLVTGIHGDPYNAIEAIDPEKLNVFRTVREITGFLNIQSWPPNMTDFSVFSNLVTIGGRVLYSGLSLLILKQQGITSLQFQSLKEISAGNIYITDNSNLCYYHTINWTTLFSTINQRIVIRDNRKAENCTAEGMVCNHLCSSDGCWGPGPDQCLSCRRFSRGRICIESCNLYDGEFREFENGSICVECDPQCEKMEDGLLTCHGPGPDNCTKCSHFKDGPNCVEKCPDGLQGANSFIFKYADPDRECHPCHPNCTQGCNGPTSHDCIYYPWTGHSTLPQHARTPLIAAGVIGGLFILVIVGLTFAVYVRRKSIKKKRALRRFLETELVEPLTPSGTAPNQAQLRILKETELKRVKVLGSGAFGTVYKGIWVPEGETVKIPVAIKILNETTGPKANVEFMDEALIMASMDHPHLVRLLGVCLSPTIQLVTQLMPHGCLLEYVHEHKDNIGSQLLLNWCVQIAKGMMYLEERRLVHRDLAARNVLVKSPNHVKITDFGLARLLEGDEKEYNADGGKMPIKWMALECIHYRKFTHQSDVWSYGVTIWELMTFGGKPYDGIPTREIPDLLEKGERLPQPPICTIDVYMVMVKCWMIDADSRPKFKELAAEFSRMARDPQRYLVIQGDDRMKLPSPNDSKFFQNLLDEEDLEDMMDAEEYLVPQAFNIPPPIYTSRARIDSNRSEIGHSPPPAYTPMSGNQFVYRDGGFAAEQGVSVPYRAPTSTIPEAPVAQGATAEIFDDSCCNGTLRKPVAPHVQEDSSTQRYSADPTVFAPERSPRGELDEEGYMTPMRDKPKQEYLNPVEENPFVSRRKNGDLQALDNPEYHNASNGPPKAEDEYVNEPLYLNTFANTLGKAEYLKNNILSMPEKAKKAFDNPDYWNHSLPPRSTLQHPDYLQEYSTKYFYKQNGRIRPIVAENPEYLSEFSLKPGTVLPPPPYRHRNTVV
Chain of Receptor tyrosine-protein kinase erbB-2 (Homo sapiens) (P04626 whole entry): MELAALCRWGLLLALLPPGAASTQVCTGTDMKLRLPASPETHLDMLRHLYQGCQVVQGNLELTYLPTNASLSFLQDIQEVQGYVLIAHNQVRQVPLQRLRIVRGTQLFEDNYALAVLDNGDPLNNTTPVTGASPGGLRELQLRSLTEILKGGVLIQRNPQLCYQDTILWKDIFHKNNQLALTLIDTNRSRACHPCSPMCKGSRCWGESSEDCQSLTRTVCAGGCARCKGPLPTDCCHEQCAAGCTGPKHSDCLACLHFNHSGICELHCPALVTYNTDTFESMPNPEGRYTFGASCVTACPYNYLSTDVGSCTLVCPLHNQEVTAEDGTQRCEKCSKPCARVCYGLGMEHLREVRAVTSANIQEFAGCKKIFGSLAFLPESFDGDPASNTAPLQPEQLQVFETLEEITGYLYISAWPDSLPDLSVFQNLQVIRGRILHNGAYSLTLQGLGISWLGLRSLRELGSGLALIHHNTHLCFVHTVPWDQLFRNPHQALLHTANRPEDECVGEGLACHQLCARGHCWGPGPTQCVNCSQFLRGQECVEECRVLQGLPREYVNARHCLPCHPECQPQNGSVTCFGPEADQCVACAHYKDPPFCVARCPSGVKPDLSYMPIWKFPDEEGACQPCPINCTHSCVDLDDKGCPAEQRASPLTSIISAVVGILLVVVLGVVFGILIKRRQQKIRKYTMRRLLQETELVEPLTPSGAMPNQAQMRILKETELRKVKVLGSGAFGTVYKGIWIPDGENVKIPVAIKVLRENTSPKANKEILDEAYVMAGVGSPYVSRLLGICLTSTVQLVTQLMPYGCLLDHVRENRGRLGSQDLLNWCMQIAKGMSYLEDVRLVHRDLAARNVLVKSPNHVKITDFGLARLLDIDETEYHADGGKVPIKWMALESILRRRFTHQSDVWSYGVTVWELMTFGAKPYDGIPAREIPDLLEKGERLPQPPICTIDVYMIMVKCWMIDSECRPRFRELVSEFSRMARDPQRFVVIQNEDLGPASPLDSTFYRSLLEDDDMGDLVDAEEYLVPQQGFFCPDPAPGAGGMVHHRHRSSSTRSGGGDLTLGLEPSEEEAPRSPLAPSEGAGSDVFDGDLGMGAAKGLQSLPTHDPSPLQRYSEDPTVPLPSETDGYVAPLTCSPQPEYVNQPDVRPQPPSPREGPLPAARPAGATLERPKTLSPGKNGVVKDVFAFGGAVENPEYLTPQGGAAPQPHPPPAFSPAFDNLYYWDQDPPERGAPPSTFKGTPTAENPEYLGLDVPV

The inhibition is the relative decrease from the control value, in per cent. Consider `Fc1ccc(Nc2nccc(-c3c(-c4ccc(C(F)(F)F)cc4)nn4ncccc34)n2)cc1F`, for which the inhibition was 6.54% in assay [1]; 4.44% in assay [2]; 1.93% in assay [3]; 2.27% in [4]; 1.26% in assay [5]; -0.32% in assay [6]. In addition, the inhibition is -1.28% in assay [7], 9.22% in [8], 10.4% in assay [9] and 4.97% in assay [10].
For `CCn1c(-c2nonc2N)nc2cncc(C(=O)NCCNC)c21`, the inhibition was 7.7% in assay [1]; 3.02% in [2]; 3.19% in assay [3]; -0.07% in assay [4]; 0.78% in [5]; 5.03% in [6]. In addition, the inhibition is 3.74% in assay [7], 10.7% in assay [8], 12.2% in assay [9] and 4.13% in assay [10].
Regarding `c1ccc(-c2n[nH]cc2-c2ccnc(-c3ccc(OCCn4ccnc4)cc3)c2)nc1`, the inhibition in assay [1] was 0.77%; in [2] it was 1.4%; in assay [3], -0.01%; in [4], 0.04%; in assay [5], -0.88%; in [6] it was 0.33%. For the same compound, the inhibition is -1.51% in assay [7], -1.46% in assay [8], 3.39% in assay [9] and 1.51% in assay [10].
As to `Cc1nnc(-c2cccc(-c3ccc(C(=O)NCC4CC4)cc3)c2)o1`, the inhibition in assay [1] turned out to be 9.32%; in [2], 4.24%; in assay [3], 5.58%; in [4], 1.46%; in assay [5], 2.08%; in assay [6], 2.59%. The inhibition in assay [7] was 5.51%; in [8], 8.69%; in assay [9], 12.5%; in [10] it was 3.39%.
Turning to `CN1CCC(C(=O)Nc2n[nH]c3nc(-c4ccc(O)cc4)c(Br)cc23)CC1`, the inhibition in assay [1] was 8.11% and 8.66%; in [2], 1.14% and 1.43%; in [3], 1.83% and 4.59%; in assay [4], -1.77% and 1.07%; in [5], -1.46% and 4.54%; in [6], 6.86% and 3.66%. Also, the inhibition in [7] was 7.03% and 4.93%; in assay [8] it was 6.26% and 5.04%; in assay [9], 8.49% and 8.92%; in [10], 4.47% and -1.58%.
For the compound `Nc1ncnc2occ(-c3ccc(NC(=O)Nc4cc(C(F)(F)F)ccc4F)cc3)c12`, the inhibition was 80.2% and 81.5% in assay [1]; 26.4% and 1.64% in [2]; 63.5% and 51.1% in [3]; 30.6% and 20.3% in assay [4]; 84.8% and 72.7% in assay [5]; 0.55% and 1.68% in assay [6]. The inhibition in assay [7] was -4.37% and 6.37%; in [8], 5.76% and -0.4%; in [9], 4.08% and 3.51%; in assay [10], 6.66% and 0.72%.
As to `NS(=O)(=O)c1ccc(N/N=C2\C(=O)Nc3ccc(C(=O)NCc4ccncc4)cc32)cc1`, the inhibition in assay [1] amounted to 11.1%; in assay [2], 3.93%; in [3], 2.6%; in [4] it was 1.83%; in [5], 4.17%; in assay [6], 2.22%. Besides, the inhibition in assay [7] amounted to 6.09%; in assay [8] it was 6.54%; in assay [9], 7.07%; in [10], 2.36%.
